Shown are actives, neighbours in structure and some others; about 13% of the full set was active somewhere.
Pf growth 48h = Primary qHTS for delayed death inhibitors of the malarial parasite plastid, 48 hour incubation; P. falciparum luciferase growth in erythrocytes, 48 h; Potency, µM (top dose mostly 28.7 µM), inactives show at the top dose activity change, negative = inhibition, usual class: inhibitors; 310,000 compounds, 5.9% hits; AID 504832, 2011; note: potency is the fitted concentration of half-maximal effect
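Luminescence readout; reporter = integrated firefly luciferase in P. falciparum. RBC culture at 2% hematocrit, 0.1% parasitemia final, 37 C/5% CO2; decreased signal taken as growth inhibition.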
HCMV inh = qHTS Assay for inhibitors of the human cytomegalovirus (HCMV) | HFF cells, HCMV-luciferase reporter, 72 h; hits give low values | AID 1259415, 2018 | activity change, negative = inhibition, % at 57.5 µM | 410,000 compounds, 4.5% hits; in the data active = activity change below about -60%; inconclusive = no clear call, values can overlap the other calls; inactive = above about -39%
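Two compound doses tested in HFFs infected with HCMV-luciferase, MOI 1 PFU/cell, 72 h at 37C. Lysate luminescence read with OneGlo; data normalized against buffer-only and 10uM Salinomycin inhibitor controls.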
HCV inh = qHTS Assay for Inhibitors of Hepatitis C Virus (HCV). Huh7.5.1 HCVcc-Cre infection, luciferase reporter, 44 h. Potency, µM (top dose mostly 41.8 µM), inactives show at the highest dose activity change, negative = inhibition, actives largely listed as inhibitors. 340,000 compounds, 3.4% hits. AID 651820, 2012; note: potency is the fitted concentration of half-maximal effect
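Compounds are dispensed onto cells plated 4 h earlier at 1,000 per well, with HCVcc-Cre virus (about 0.5 moi) added next. Following 44 h of culture, luminescent signal is measured for 15 sec after 15 min with substrate at room temperature.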
Pf growth 96h = Primary qHTS for delayed death inhibitors of the malarial parasite plastid, 96 hour incubation | Potency, µM (series often up to 28.7 µM), for inactives: at the highest dose activity change, negative = inhibition, hits mostly inhibitors | P. falciparum luciferase reporter growth, 96 h | 320,000 compounds, 6.9% hits; note: potency is the fitted concentration of half-maximal effect
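Cell-based qHTS: luciferase-tagged P. falciparum in erythrocytes (2% hematocrit, 0.05% parasitemia final) incubated with compounds for 96 hours, 37 C, 5% CO2; luciferase detection reagent then added and luminescence measured.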
* marks the source's active call; other numbers are inactive results; i = inactive; ? = inconclusive; . = no result shown; [ ] = remark or other dose. Unless noted, calls come from the whole dose curve; as a rule, active = well fitted inhibition curve with a large enough effect; inconclusive = small, poorly fitted or top-dose-only effect, or another doubt; inactive = no such curve, though single readings can be large or run the other way. % is set by controls: 0 for no effect and ±100 for the full control effect.

SMILES | Pf growth 48h | HCMV inh | HCV inh | Pf growth 96h
Cc1ccc(-c2cc(C(=O)NCCCn3ccnc3)c3ccccc3n2)s1 | ? | 11 | -9% | -6%
C[C@H](O)[C@@H]1C(=O)N2C(C(=O)O)=C(SCCN=CN)C[C@@H]12 | -2%[12.8 µM] | . | . | -14%[12.8 µM]
O=C(CCCOc1ccc(Cl)cc1Cl)Nc1cc(S(=O)(=O)N2CCOCC2)ccc1N1CCOCC1 | . | -2 | ? | .
CN(C)c1ccc(NS(=O)(=O)c2ccc(-c3csnn3)cc2)cc1 | 10% | -65* | ? | 21%
CC(=O)c1sc2nc(C)c3c(c2c1N)CCCC3 | 15% | -29 | -67% | 2%
O=C(NC1CCc2ccccc21)c1cc(COc2cncc(Cl)c2)on1 (configuration not stated) | ? | 61 | 13µM* | 7%
Cc1cccc(NC(=O)c2ccc(-n3c(C)nnc3C)cc2)c1 | . | 18 | . | .
COC(=O)C1=C(c2cccc(OCc3ccccc3)c2)C[C@@H]2CC[C@H]1N2C(=O)NCCOc1ccc(OC)cc1 | 7.4µM* | -29 | ? | ?
Cc1cc(O)c(-c2cc(C(=O)Nc3ccc(S(=O)(=O)N4CCOCC4)cc3)[nH]n2)cc1C | 1.9µM* | ? | ? | i
O=C(Nc1ccc(Cl)c(S(=O)(=O)N2CCOCC2)c1)c1ccc(Cl)nc1 | ? | ? | 11µM* | 7.4µM*
CC1CN(C(=O)NCc2ccccc2)c2cc(Cl)ccc2O1 (configuration not stated) | -15% | -21 | -24% | 2.6µM*
Cc1ccc(C)c(N=Cc2cc3c(cc2[N+](=O)[O-])OCO3)c1 | ? | 5 | 3% | 0.042µM*
COC(=O)c1ccc2nc(NC(=O)C(C)C)sc2c1 | 193% | 62 | -20% | 204%
NC(=S)N/N=C/c1ccccc1OCCSc1ccc(Cl)cc1 | ? | -69* | ? | ?
COC(=O)C1=C(c2ccc(F)cc2OCc2ccccc2)C[C@@H]2CC[C@H]1N2C(=O)NCc1cccc(C(F)(F)F)c1 | 4.7µM* | -3 | ? | ?
CCCc1nc2ccccc2n1CCc1ccccc1 | 3.3µM* | -74* | -16%[0.335 µM] | 3.7µM*
Cc1nn(Cc2cccc(C(=O)Nc3ccn(Cc4ccccc4F)n3)c2)c(C)c1[N+](=O)[O-] | -9% | 26 | 16% | .
COc1cc(OC)nc(Nc2nc(C(N)Cc3ccc(C(F)(F)F)cc3)cs2)n1 (configuration not stated) | . | -85* | . | .
CCCCn1c(=O)c(C(=O)N/N=C/c2ccc(F)cc2)c(O)c2ccccc21 | 33% | . | . | 39%
Cc1ccc(C)c(N(C)C(=O)c2cc3c(s2)-c2ccccc2OC3)c1 | . | 8 | . | .
Cc1ccc2c(CN3CCN(S(=O)(=O)/C=C/c4ccccc4)CC3)cc(=O)oc2c1 | ? | -12 | ? | 9.3µM*
CC(CCc1ccc(O)cc1)NCc1ccc(Br)cc1 (configuration not stated) | ? | 11 | ? | -13%
Cc1nnn(C23CC4CC(CC(C4)C2)C3)n1 | 21% | 20 | 8% | .
COc1ccccc1-c1noc(-c2ccc(N(C)Cc3ccccc3)c([N+](=O)[O-])c2)n1 | . | 9 | . | .
COc1ccc2c(c1)OC[C@H]1[C@H]2N2C(=O)CN(Cc3ccc(F)cc3)C(=O)[C@@]2(C)[C@H]1c1ccccc1 | ? | -5 | ? | ?
SMILES | Pf growth 48h | HCMV inh | HCV inh | Pf growth 96h
CCc1ccc(-n2c(SC(CC)C(=O)N(CC)CC)nc3n[nH]c(C)c3c2=N)cc1 (configuration not stated) | . | -84* | . | .
Cc1ccccc1C[C@H](C(=O)O)N1C(=O)c2ccc(C(=O)O)cc2C1=O | 8% | . | . | 1%
CCOC(=O)c1ccc2nc(NC(C)=O)sc2c1 | 263% | 118 | -14% | -1%
Cn1c(=O)c(C(=O)CN2CCc3ccccc32)c(N)n(Cc2ccccc2)c1=O | 12µM* | 17 | -28% | 8.3µM*
O=C(Nc1ccncc1)c1cncc(Br)c1 | 10% | -32 | 17% | .
CCCn1c(=N)c(C(=O)NC2CCCC2)cc2c(=O)n3cccc(C)c3nc21 | 1.9µM* | -13 | -28% | ?
CCOC(=O)C1=NN(C(=O)COc2ccccc2)C(O)(c2ccc(Br)cc2)C1 (configuration not stated) | 20% | -23 | -9% | 2.9µM*
CCn1cc2c(n1)-c1c(oc(C(=O)Nc3cccc(C(F)(F)F)c3)c1C)CC2 | . | -36 | . | .
Cc1nn(CC(=O)N2CCN(c3cccc(Cl)c3)CC2)c(=O)c2c1sc1ccccc12 | . | 26 | . | .
O=C(c1cccc(C(F)(F)F)c1)C1CCCN(Cc2ccccc2O)C1 (configuration not stated) | ? | 5 | 3% | 8.3µM*
COCCN1CCN(c2cc(-c3ccccc3)nc3cc(-c4cccc(F)c4)nn23)CC1 | 12µM* | -18 | 10µM* | ?
O=C(N/N=C/c1cc(Br)c(O)c(Br)c1)c1cc2c(ccc3ccccc32)o1 | -17% | -23 | 0% | 13µM*
C[C@]12O[C@H](C[C@]1(O)CO)n1c3ccccc3c3c4c(c5c6ccccc6n2c5c31)CNC4=O | 0.17µM* | . | . | 0.15µM*
O=C(Nc1ccc(Cl)cc1)ON=C1CCCC1 | 12µM* | -12 | 1% | ?
CC(C)N(C[C@@H]1CSCCS(=O)(=O)N1)C1CCCCC1 | . | -11 | . | .
COc1cc2c(cc1OC)C(C(=O)Nc1ccc3c(c1)OCCO3)C(c1cccnc1)N(C)C2=O (configuration not stated) | 7.4µM* | -3 | ? | ?
CCOCCCNC(=S)N1CCN(c2nc(-c3ccc(F)cc3)cs2)CC1 | 9.3µM* | -85* | 11µM* | ?
CC(CCc1ccc(O)cc1)NC(c1ccccc1)c1ccc(Cl)cc1 (configuration not stated) | 9.3µM* | 7 | ? | ?
COC(=O)C1=C(c2ccc(Cl)c(C(F)(F)F)c2)C[C@@H]2CC[C@H]1N2C(=O)NCc1ccc2c(c1)OCO2 | ? | -13 | 2% | 32%
CCNC(=O)CON=C1c2ccccc2-c2ccccc21 | 8% | -40 | ? | -9%
CCN(CC)c1ccc(/C=N/NC(=O)c2cc(C)nc3ccccc23)cc1 | -17% | -15 | 17% | 5%
CCOc1ccc(Cl)cc1CSc1ncn[nH]1 | ? | -68* | ? | ?
Cc1ccc(-n2c(O)cnc2Nc2nc(C)cc(C)n2)cc1 | 13% | -3 | 21% | 0.29µM*
Cc1ccc(Nc2cc(C)nc3nncn23)c(C)c1 | . | 2 | . | .
CCN(CC)CCNC(=O)Nc1ccc2c(c1)N(Cc1ccccc1)C(=O)c1ccccc1S2 | . | -61* | . | .
COc1ccc(C(=O)Oc2cc(-c3ccc(OC)c(OC)c3)cc(=O)c3c(C)oc(C)c23)cc1 | . | 6 | . | .
COC(=O)c1c(C)oc2ccc(N(C(=O)c3ccncc3)S(=O)(=O)c3ccc(C)cc3)cc12 | 7% | . | ? | .
Cc1cc(C)n(Cc2ccc(Cl)cc2Cl)c(=O)c1S(=O)(=O)c1ccccc1 | 13µM* | -11 | -5% | ?
CC(=O)C(=Nc1ccc(Cl)cc1Cl)NNc1cccc(Cl)c1 | . | -16 | 10µM* | .
